Test results taken from PubChem BioAssay (NCI).
The panel holds about 83,000 compounds, 20% with a hit somewhere; the sample as a whole holds those more often.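 How to read the values: 0–100, growth inhibition (40 = 60% inhibited); 0, no net growth; -100 to 0, cell death (-40 = 40% of starting cells died; -100 = all dead).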 A number with no mark means an inactive call. Active and inactive are the calls of the source. Rule for the calls: active = growth percent below 10; inactive = the rest.

What follows are molecules tested on MDA-MB-468 breast (assay: NCI-60 one-dose screen, 48 h (100 = growth as untreated, 0 = no growth, -100 = all killed)). Details: 10 µM unless noted.
CC(C)(C)OC(=O)CC1(O)CCCCC1 showed a growth of 94.5%. Cc1nc2ccccc2n1CC1NC(=O)NC1=O (configuration not stated) showed a growth of 97.6%. With CSc1nn2c(-c3ccc4ccccc4c3)ccnc2c1C#N the growth was 41.3%. In the case of COC(=O)CNC(=O)C(=O)c1c(O)c(O)c(C(C)C)c2cc(C)c(-c3c(C)cc4c(C(C)C)c(O)c(O)c(C(=O)C(=O)NCC(=O)OC)c4c3O)c(O)c12, the growth is reported as 15.8%. COc1cc(C2CC(=O)Nc3c2c(C)nn3-c2nc3ccccc3[nH]2)cc(OC)c1O (configuration not stated) gave a growth of 18.5%. COc1ccc(CCNc2nc3c(c(=O)n(Cc4ccc(Br)cc4)c(=O)n3C)n2C)cc1OC gave a growth of 109%. O=S(=O)(O)C(C(I)I)S(=O)(=O)O was tested, and the growth was 95.9%. In the case of COC(=O)[C@]12CC[C@@H](C)[C@H](C)[C@@H]1C1=CC[C@@H]3[C@@]4(C)C(C=O)=C[C@@](C)(COS(C)(=O)=O)C4=CC[C@@]3(C)[C@]1(C)CC2, the growth is reported as -59.8% (active). For O=C1NC(=S)S/C1=C\c1cc(Br)ccc1O, the growth was 112%. In the case of Cc1ccc(NC(=O)/C=C/c2ccc(OCCCOc3ccc4c(C)cc(=O)oc4c3)cc2)cc1, the growth is reported as 77.5%. With C=CCOc1ccc(/C(Cl)=N/N=C(\Cl)c2cc(OC)c(OC)c(OC)c2)cc1 the growth was 23.3%. Molecule COc1ccc(-c2cc(/C=C3\C(=O)Nc4cc(Cl)ccc43)[nH]n2)cc1 has a growth of 11.3%. In the case of CS(=O)(=O)c1ccc(C(=O)N2N=C(c3ccccc3)CC2c2ccc3c(c2)OCO3)cc1 (configuration not stated), the growth is reported as 90.1%. In the case of COc1ccc(-c2nnc(SCC(=O)NC3=NN=C(c4ccccc4)CS3)o2)cc1, the growth is reported as 105%. COC(=O)/C=C1\S/C(=N\NS(=O)(=O)c2ccc(C)cc2)N(c2ccccc2)C1=O was tested, and the growth was 102%. Work on [2H]C([2H])([2H])Oc1ccc(F)cc1/C=C/C(=O)/C=C(O)/C=C/c1cc(F)ccc1OC([2H])([2H])[2H] yielded a growth of 91.6%. In the case of CC(C)CSc1nc(N)nc2c1ncn2C1OC(CO)C(O)C1O (configuration not stated), the growth is reported as 96.5%. Work on CCCC(=O)Oc1ccc(/C(=C(/CC)Cc2ccccc2)c2ccc(OCCN3CCCC3)cc2)cc1 yielded a growth of 42.8%. Work on O=C(NCc1ccccc1)C(Cl)Cl yielded a growth of 85.2%. Work on COc1cc2nc(-c3ccc(C(F)(F)F)cc3)cc(OCCCN3CCOCC3)c2cc1OC yielded a growth of 49.4%. In the case of COc1ccc(OC)c(/C=C/c2nc(=S)n(-c3ccc(Cl)cc3)[nH]2)c1, the growth is reported as 38.8%. For Oc1cccc2ccc(N/N=C/c3cc(CN4CCCCC4)c(O)c4ncccc34)nc12, the growth was -26.3% (active). FC(F)(F)c1ccc(-c2cnc(Cl)nc2NC2CCCCCC2)cc1 was tested, and the growth was -4.8% (active). Work on C=C(C)[C@@H]1CC[C@]2(C(=O)NCCCCCCN(CCCN)CCCN)CC[C@]3(C)[C@H](CC[C@@H]4[C@@]5(C)CC[C@H](OCCCN)C(C)(C)[C@@H]5CC[C@]43C)[C@@H]12 yielded a growth of 21.2% [100 µM]. CCOc1ccc(/C=C/C=N/NC(N)=S)cc1 was tested, and the growth was 80.2%. For Cc1cc2nc3c4cc(Cl)ccc4n(CCN(C)C)c3nc2cc1C, the growth was -42.1% (active). For Cc1cccc2c(=O)c3c(sc12)c(NCCN)nc1ccccc13, the growth was -57.3% (active). Work on CCOC(=O)c1cnc2ccc(Br)cc2c1Nc1cccc(S(N)(=O)=O)c1 yielded a growth of 106%. With CC1(C)CCC(S(=O)(=O)c2ccc3c(c2)/C(=N\O)c2cc(S(=O)(=O)N4CCN(c5ccc(F)cc5O)CC4)ccc2-3)CC1 the growth was -82.5% (active). Work on O=C1Nc2ccccc2/C1=C/c1cccn1CCCCCn1c2ccccc2c(=O)c2ccccc21 yielded a growth of 37.6%. In the case of O=C(CCc1ccc(O)cc1)N/N=C/c1cc(Br)ccc1O, the growth is reported as 56.8%. C[n+]1c2ccccc2nc2c(N)cc(N)cc21 was tested, and the growth was -5.14% (active). Cc1ccc(/C=C(/C#N)n2nnc3ncccc32)cc1 was tested, and the growth was 24.4%. In the case of COc1ccc(-c2nnc(SCC(=O)N3CCN(c4cc5c(cc4F)c(=O)c(C(=O)O)cn5C4CC4)CC3)o2)cc1OC, the growth is reported as 96.4%. Cc1ccc2[nH]cc(-c3nc(-c4cn(C)c5ncccc45)cs3)c2c1 was tested, and the growth was -0.335% (active). For COc1ccc(NC(=O)[C@H](C)NC(=O)OC(C)(C)C)cc1C(=O)Nc1cccc(-c2cc(=O)c3c(OC)c(OC)c(OC)cc3o2)c1, the growth was 4.39% (active). Work on CCOC(=O)c1cc2c(n(C)c1=O)-c1cnn(-c3ccc(OC)cc3)c1CC2 yielded a growth of 93.2%.
